NALP1 yeast inh – inhibitors of NALP1 inflammasome in yeast; AID 2071; inhibition, % at 10 µM; 0.61% of 280,000 active; S. cerevisiae NALP1/ASC/caspase-1 growth, X-gal OD620, 72 h; in the data active = inhibition mostly above about 24%, no sharp cut-off; inactive = mostly below about 32%
tim23-1 inh – tim23-1 yeast growth inhibition; S. cerevisiae tim23-1 growth, BacTiter-Glo luminescence, 24 h; inhibition, % at 20 µM; 1.3% of 330,000 active; AID 463212;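 active = growth inhibition of the mutant yeast at or above 50%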;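 also: temperature-sensitive mutant grown at 25 °C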
NLRP3 yeast inh – blocks the NALP3 inflammasome reconstituted in yeast; AID 2825; 0.39% of 330,000 active; Yeast reconstituted NLRP3/ASC/caspase-1, beta-gal luminescence, 24 h; inhibition, % at 10 µM;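 active = inhibition of 50% or more; inactive = inhibition below 50%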
TIM10 inh – inhibits growth of TIM10 yeast strain. S. cerevisiae TIM10 strain growth, BacTiter-Glo luminescence, 24 h. inhibition, % at 10 µM. 1.4% of 330,000 active. AID 463195;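 active = inhibition of 40% or more at the single tested concentration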;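 also: wild-type TIM10 isogenic control strain grown at permissive 25 °C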
tim10-1 inh – inhibits growth of tim10-1 mutant yeast; S. cerevisiae tim10-1 ts strain growth, BacTiter-Glo, 24 h; inhibition, % at 20 µM; 2.2% of 330,000 active; AID 463190;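 active = inhibition of at least 40%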;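 also: mutant grown at 25 °C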
V-ATPase pH – yeast V-ATPase proton transport regulation by pHLuorin. 0.37% of 350,000 active. AID 504577. response, % at 10 µM. S. cerevisiae, pHLuorin cytosolic pH fluorescence; in the data active = response mostly above about 7.3%, no sharp cut-off; inactive = mostly below about 5.4%; also: actives read high
Hits are given with their value. The list is not random: actives were taken first. Their share in the collection is about 4.2%.

How did CCCCn1c(N)c(N(CCC(C)C)C(=O)COC(=O)Cc2ccc(Cl)cc2)c(=O)[nH]c1=O do in these assays?
V-ATPase pH: inactive

How did Cc1ccc(NC(=O)COC(=O)C2(C)CC2(Cl)Cl)cc1S(=O)(=O)N1CCOCC1 (configuration not stated) do in these assays?
tim23-1 inh: inactive; NLRP3 yeast inh: inactive; TIM10 inh: inactive; tim10-1 inh: inactive; V-ATPase pH: 23.2

What do the screens show for `Oc1c(Cl)cccc1C=Nc1cc(C(F)(F)F)ccc1N1CCCC1`?
NALP1 yeast inh: inactive; tim23-1 inh: inactive; NLRP3 yeast inh: inactive; TIM10 inh: inactive; tim10-1 inh: inactive; V-ATPase pH: inactive

Results for CCC1(c2ccc(Cl)cc2)NC(=O)N(Cc2ccc(C(=O)OC)cc2)C1=O (configuration not stated) ?
NALP1 yeast inh: inactive; tim23-1 inh: inactive; NLRP3 yeast inh: inactive; TIM10 inh: inactive; tim10-1 inh: inactive; V-ATPase pH: 13

What do the screens show for `COC(=O)C1CCN(Cc2cn(Cc3ccccc3)nc2-c2cc3ccccc3o2)CC1`?
NALP1 yeast inh: 32; tim23-1 inh: inactive; NLRP3 yeast inh: inactive; TIM10 inh: inactive; tim10-1 inh: inactive; V-ATPase pH: inactive

What do the screens show for `CN(C)c1ccc(N=C/C=C2\N(C)c3ccccc3C2(C)C)cc1`?
NALP1 yeast inh: inactive; tim23-1 inh: inactive; NLRP3 yeast inh: inactive; TIM10 inh: inactive; tim10-1 inh: inactive; V-ATPase pH: inactive

What do the screens show for `O=C1N=c2ccccc2=C1c1sc(=S)n(NC(=O)c2ccccc2)c1O`?
tim23-1 inh: inactive; NLRP3 yeast inh: inactive; TIM10 inh: inactive; tim10-1 inh: inactive; V-ATPase pH: inactive

What do the screens show for `COc1ccc(-n2c(C)cc(C(=O)CCl)c2C)cc1`?
NALP1 yeast inh: 42; tim23-1 inh: inactive; NLRP3 yeast inh: inactive; TIM10 inh: inactive; tim10-1 inh: inactive; V-ATPase pH: inactive

What do the screens show for `Cc1csc(NC(=O)c2c(O)c3c(n(CC(C)C)c2=O)CCCC3)n1`?
NALP1 yeast inh: 31; tim23-1 inh: inactive; NLRP3 yeast inh: inactive; TIM10 inh: inactive; tim10-1 inh: inactive; V-ATPase pH: inactive

Results for O=c1[nH]c(=S)[nH]c2c1C(c1ccc(Br)cc1)c1c([nH]c(=S)[nH]c1=O)O2 ?
NALP1 yeast inh: inactive; V-ATPase pH: 146.6

What do the screens show for `COC(=O)c1ccccc1S(=O)(=O)N1CCC(C(=O)OCC(=O)c2ccccc2OC)CC1`?
tim23-1 inh: inactive; NLRP3 yeast inh: inactive; TIM10 inh: inactive; tim10-1 inh: inactive; V-ATPase pH: inactive

How did COc1ccc(N(C(C)=O)C2C=CS(=O)(=O)C2)c(OC)c1 (configuration not stated) do in these assays?
NALP1 yeast inh: 39; tim23-1 inh: inactive; NLRP3 yeast inh: inactive; TIM10 inh: inactive; tim10-1 inh: inactive; V-ATPase pH: inactive

What do the screens show for `O=C(NCCCl)NNc1c(Cl)cc(Cl)cc1Cl`?
NALP1 yeast inh: 31; tim23-1 inh: inactive; NLRP3 yeast inh: inactive; TIM10 inh: inactive; tim10-1 inh: inactive; V-ATPase pH: inactive

Results for C=C1CCN(C(CC(C)C)C(=O)OC)S(=O)(=O)c2ccccc21 (configuration not stated) ?
NALP1 yeast inh: inactive; tim23-1 inh: inactive; NLRP3 yeast inh: inactive; TIM10 inh: inactive; tim10-1 inh: inactive; V-ATPase pH: inactive

How did CC(C)Cc1nnc(NC(=O)CCC(=O)NC2CC2)s1 do in these assays?
NALP1 yeast inh: 38; tim23-1 inh: inactive; NLRP3 yeast inh: inactive; TIM10 inh: inactive; tim10-1 inh: inactive; V-ATPase pH: inactive

Results for CCc1ccc(NC(=O)COC(=O)CN2C(=O)COc3ccccc32)cc1 ?
NALP1 yeast inh: 40.8; tim23-1 inh: inactive; NLRP3 yeast inh: inactive; TIM10 inh: inactive; tim10-1 inh: inactive; V-ATPase pH: inactive

How did O=S(=O)(Nc1nccs1)c1ccc(F)cc1 do in these assays?
NALP1 yeast inh: 27.4; tim23-1 inh: inactive; NLRP3 yeast inh: inactive; TIM10 inh: inactive; tim10-1 inh: inactive; V-ATPase pH: inactive

How did CCCCNC(=S)N(CCO)Cc1cc2cc3c(cc2[nH]c1=O)OCCO3 do in these assays?
NALP1 yeast inh: inactive; tim23-1 inh: inactive; NLRP3 yeast inh: inactive; TIM10 inh: inactive; tim10-1 inh: inactive; V-ATPase pH: inactive

Results for CN(C)Cc1c(C(=O)N/N=C/c2cccs2)nnn1-c1nonc1N ?
NALP1 yeast inh: inactive; tim23-1 inh: inactive; NLRP3 yeast inh: inactive; TIM10 inh: inactive; tim10-1 inh: inactive; V-ATPase pH: inactive

What do the screens show for `Cc1c(Cl)cccc1-n1cnc(=O)c2ccccc21`?
tim23-1 inh: inactive; NLRP3 yeast inh: inactive; TIM10 inh: inactive; tim10-1 inh: inactive; V-ATPase pH: 13

What do the screens show for `COCCCN1CCN(C2Cc3ccccc3Sc3ccc(Cl)cc32)CC1` (configuration not stated)?
NALP1 yeast inh: 53.6; tim23-1 inh: inactive; NLRP3 yeast inh: inactive; TIM10 inh: inactive; tim10-1 inh: inactive; V-ATPase pH: inactive

How did COc1ccc(CNC(=O)C2CCCN(Cc3nc(-c4cccc(C)c4)oc3C)C2)cc1 (configuration not stated) do in these assays?
NALP1 yeast inh: 28.3; tim23-1 inh: inactive; NLRP3 yeast inh: inactive; TIM10 inh: inactive; tim10-1 inh: inactive; V-ATPase pH: inactive

How did CC(C)(C)c1nnc(NC(=O)COc2ccc3c(c2)OCO3)s1 do in these assays?
tim23-1 inh: inactive; NLRP3 yeast inh: inactive; TIM10 inh: inactive; tim10-1 inh: inactive; V-ATPase pH: inactive

What do the screens show for `O=C(Cn1cnc2ccccc2c1=O)c1ccccc1`?
NALP1 yeast inh: inactive; tim23-1 inh: inactive; NLRP3 yeast inh: inactive; TIM10 inh: inactive; tim10-1 inh: inactive; V-ATPase pH: inactive

How did Cc1cc(-c2nnc3n2N=C(c2ccc(-c4ccccc4)cc2)CS3)n[nH]1 do in these assays?
NALP1 yeast inh: inactive; tim23-1 inh: inactive; NLRP3 yeast inh: inactive; TIM10 inh: inactive; tim10-1 inh: inactive; V-ATPase pH: inactive

Results for CCN(CC)S(=O)(=O)c1ccc2[nH]cc(C(=O)NCCN3CCCCCC3)c(=O)c2c1 ?
NALP1 yeast inh: 32; tim23-1 inh: inactive; NLRP3 yeast inh: inactive; TIM10 inh: inactive; tim10-1 inh: inactive; V-ATPase pH: inactive

Results for COc1cc(/C=C/C(=O)c2ccc(NS(=O)(=O)c3ccc(C)cc3)cc2)cc(OC)c1O ?
NALP1 yeast inh: inactive; V-ATPase pH: 113

Results for Nc1nnc(SCC(=O)OCc2ccc(F)cc2)s1 ?
NALP1 yeast inh: inactive; tim23-1 inh: inactive; NLRP3 yeast inh: inactive; TIM10 inh: inactive; tim10-1 inh: inactive; V-ATPase pH: inactive

What do the screens show for `O=C(Cn1cnc2c(nnn2Cc2ccc(F)cc2)c1=O)Nc1ccc2c(c1)OCCO2`?
NALP1 yeast inh: inactive; tim23-1 inh: inactive; NLRP3 yeast inh: inactive; TIM10 inh: inactive; tim10-1 inh: inactive; V-ATPase pH: inactive

Results for CC1CCC2C(=O)N(c3ccc(C(=O)Oc4cccc5cccnc45)cc3)C(=O)C2C1 (configuration not stated) ?
NALP1 yeast inh: 71; tim23-1 inh: inactive; NLRP3 yeast inh: inactive; TIM10 inh: inactive; tim10-1 inh: inactive; V-ATPase pH: inactive
